Compounds with a hit are over-represented: about 0.86% of the library has one in this group of screens.
TAR Tat displ: HIV-1 TAR-Tat binding disruption | HIV-1 TAR RNA, Tat peptide displacement FRET; stronger effect = higher value | z-score (no concentration beside the values) | 100,000 compounds, 0.6% hits | AID 1259389; active = z-score of 3 or more in at least 2 runs
CDC25B CDK2 inh: human CDC25B-CDK2/CyclinA binding inhibition; P30305+P24941; HTRF CDC25B-CDK2/CyclinA binding, anti-His/anti-Flag; stronger effect = higher value; z-score (test concentration not listed); 94,000 compounds, 0.72% hits; AID 1259370; in the data active = z-score above about 3.2
An asterisk follows results filed as active; / = no result given.

SMILES	TAR Tat displ	CDC25B CDK2 inh
CCCCCCNC(=O)Cn1cnc2c1c(=O)n(C)c(=O)n2C	0.11	-0.93
O=C(c1cccs1)C(O)c1cccs1 (configuration not stated)	-0.77	13*
CC1=C(c2ccc(C)cc2)S(=O)(=O)NC1=NCCCN1CCc2ccccc2C1	-1.8	-0.07
O=C(CSc1nnc(-c2cccnc2)o1)NCC1CCCO1 (configuration not stated)	0.82	-1.2
CSc1cccc(NC(=O)CCS(=O)(=O)c2cccc3nsnc23)c1	-0.18	-1.3
Nc1ccc(-c2nc3ccc(N)cc3[nH]2)cc1	/	-1.5
O=C(Nc1ccc(F)cc1)c1cc2c(s1)-c1ccsc1CC2	0.12	-1.7
COc1cccc(C2CC(=O)N3CN(c4ccc(OC)cc4OC)CSC3=C2C#N)c1 (configuration not stated)	-0.1	5.9*
COc1ccccc1-n1cnc2cc(Nc3nnc(C)c4ccccc34)ccc21	2.1	-3.1
O=C(CCc1nnc2ccc(N3CCOCC3)nn12)Nc1ccccc1F	1.3	/
CN(C)S(=O)(=O)c1ccc2c(c1)c(=O)c(C(=O)N1CCN(c3cccc(Cl)c3)CC1)cn2C	0.49	0.81
Cn1c(=O)c2c(-c3ccccc3Br)n(-c3ccc4[nH]c(=O)[nH]c4c3)cc2n(C)c1=O	2.3	6.2*
C=C(C)C(CCC=C(C)C)C12C[C@@H](CC=C(C)C)C(C)(C)C(CC=C(C)C)(C(=O)/C(=C(/O)c3ccc(O)c(O)c3)C1=O)C2=O (some centres not stated)	8.3*	/
O=C1NC(c2ccco2)c2c1n[nH]c2-c1ccco1 (configuration not stated)	2.4	5.3*
Cn1c(CSc2ccccc2)n[nH]c1=S	/	-0.72
Cc1cc(Nc2ccc(N3CCN(C)CC3)cc2)nc(C)n1	-1.6	11*
Cn1c(=O)n(C)c2cc(NC(=O)Cc3cccs3)ccc21	-0.53	/
CC(/C=N/O)=N\Nc1ccccc1	/	-1.8
O=c1c(O)c(-c2ccccc2)oc2cc(O)cc(O)c12	1.1	/
CC(C)Nc1cc(N2CCN(CCO)CC2)c2noc3c2c1C(=O)c1ccccc1-3	9.5*	0.08
Cc1occc1-c1nnc2sc(/C=C/c3ccccc3Cl)nn12	7.7*	1.2
O=c1cc(CSc2nnc(-c3cccc(Cl)c3)o2)nc2sc3c(n12)CCCC3	1.9	-0.37
C=CCN1C(=S)Nc2cccc[n+]2[B-]1(CCCC)CCCC	/	3.9*
CCOC(=O)[C@H](CCCN=C(N)N)NC(=O)c1ccccc1	/	-0.66
COc1ccc(S(=O)(=O)Nc2cc(C)c(C)cc2[N+](=O)[O-])c(OC)c1	/	0.82
SMILES	TAR Tat displ	CDC25B CDK2 inh
CCOC(=O)Cc1csc(NC(=O)CSc2nnc3ccc4ccccc4n23)n1	0.63	0.75
CSc1ccc(C2C(C#N)=C(N)Oc3c2ccc2ccccc32)cc1 (configuration not stated)	-0.49	-0.13
CCn1c[n+](CC(O)COc2ccccc2)c2ccccc21 (configuration not stated)	1.2	-0.35
Cc1ccc(Cn2ccc(NC(=O)C3=CC(c4ccco4)=NS(=O)(=O)N3C)n2)cc1	1.1	-1.5
O=C1c2ccccc2-c2onc3c(N4CCOCC4)cc(Nc4ccc5c(c4)OCCO5)c1c23	-6.2	1.7
O=C(Nc1ccc(S(=O)(=O)Nc2ncccn2)cc1)c1nn(-c2ccccc2)ccc1=O	0.19	-1.1
CCN(CC)CCNc1cc(C)nc2cc(-c3ccc(OC)c(OC)c3)nn12	4*	1.7
Cc1ccc(-c2nnc3sc(/C=C/c4ccco4)nn23)cc1	20*	14*
COc1ccc(S(=O)(=O)N2CCc3cc4ccc(C)cc4nc32)cc1Cl	0.56	-0.87
COC(=O)c1sc2ccc(N)cc2c1OCC(C)C	-2.2	3
Cc1ccc(-c2cc3c4c(C)n(C5CCCCC5)c(C)c4c(C)nn3c2)o1	17*	-0.58
COc1ccc(NC(=O)CSc2ccc(-c3cccs3)nn2)cc1OC	2.7	/
COc1ccccc1CNCc1ccc(Oc2nnnn2-c2ccccc2)c(OC)c1	0.31	/
CCC(C)Nc1cc(C)nc2cc(-c3ccc(OC)c(OC)c3)nn12 (configuration not stated)	3.2	0.88
Cc1ccc(-c2cc3c4c(C)n(Cc5ccccc5)c(C)c4c(C)nn3c2)o1	-0.55	-1.4
CCNC(=O)c1cn2c3c(ccc(Cl)c3c1=O)OC(C)C2 (configuration not stated)	5.3	/
CCN(CC)CCOc1ccc2c(c1)C(=O)c1cc(OCCN(CC)CC)ccc1-2	0.27	/
COc1ccc(C2CC(=O)N3CN(Cc4ccco4)CSC3=C2C#N)cc1OC (configuration not stated)	1.1	5.5*
Nc1c(C(=O)Nc2ccc(F)cc2)sc2nc(-c3ccncc3)ccc12	11*	-0.18
COC(=O)c1cc(=O)c(O)c2c(O)c(O)ccc2c1	25*	/
O=C1CSc2ccc(S(=O)(=O)N3CCc4ccccc4C3)cc2N1	2.5	/
Cn1c(SCc2ccc(F)cc2)nc(=O)c2c1NC(=O)CC2c1cccc(O)c1 (configuration not stated)	-0.43	-1.2
COc1c(Cl)c(C)c2c(c1Cl)OC(=O)c1c(C)c(Cl)c(O)c(Cl)c1O2	30*	/
CC(=O)Nc1nc(C)c(-c2csc(Nc3ccc(Cl)cc3)n2)s1	-0.3	-0.18
CSc1ccc(C2CC(=O)N3CN(Cc4ccccc4)CSC3=C2C#N)cc1 (configuration not stated)	-2.2	1.5
SMILES	TAR Tat displ	CDC25B CDK2 inh
O=C(NCc1ccc2c(c1)OCO2)c1ccc2nc(-c3ccco3)c(-c3ccco3)nc2c1	60*	/
CC(C)NC(=O)c1ccc2c(c1)CCN2S(C)(=O)=O	1.5	-0.84
CCOc1c(Cl)cc(CNc2ncn[nH]2)cc1OC	-0.89	-0.46
CC(=O)Nc1c2n(c3ccc(F)cc13)CC(C)(C(=O)NC1CCCCC1)N(C(C)C)C2=O (configuration not stated)	18*	/
Nc1nc(N2CCCC2)nc(Nc2ccccc2F)c1[N+](=O)[O-]	0.21	/
COc1cc(O)c2c(c1)oc(=O)c1c3cc(O)c(O)cc3oc21	38*	/
O=C(O)c1cc(-c2ccccc2)nc2ccccc12	4.1	-1.3
ON=C(c1nc2ccccc2[nH]1)c1nc2ccccc2[nH]1	/	2.4
COc1ccc(NC(=O)C(C)Sc2nnc(Cc3c(C)nc4ccc(C)cn4c3=O)n2C)cc1 (configuration not stated)	0.13	3
Cc1nnc(SCc2c(F)cccc2Cl)[nH]c1=O	/	-1.6
CSc1nc2c(c(Nc3ccc(O)c(C(=O)O)c3)n1)CCC2	18*	-2.2
CCCc1cnc(N2CCN(S(=O)(=O)c3ccc4c(c3)CCO4)CC2)nc1	/	-2.3
Nc1ccc2nc(-c3ccc(Cl)cc3)[nH]c2c1	5.1*	-2
O=C(Nc1cccc([N+](=O)[O-])c1)c1ccc2c(c1)C(=O)N(c1cccc3ccccc13)C2=O	/	0.77
Cc1nnc(N2CCN(c3ccccc3)CC2)c2c1nnn2Cc1ccccc1Cl	-0.78	-3.6
O=c1[nH]c2ccc(S(=O)(=O)N3CCN(c4ccccc4)CC3)cc2[nH]c1=O	/	-0.51
CC1CC(=O)Nc2cc(S(=O)(=O)Nc3cccc(Cl)c3)ccc2S1 (configuration not stated)	1.4	/

Source: PubChem BioAssay
